A number with no mark means an inactive call. The rule behind the calls is not given here.

Sequence of Pantothenate synthetase (Mycobacterium tuberculosis (strain ATCC 25618 / H37Rv)) (P9WIL5 whole entry, looked up): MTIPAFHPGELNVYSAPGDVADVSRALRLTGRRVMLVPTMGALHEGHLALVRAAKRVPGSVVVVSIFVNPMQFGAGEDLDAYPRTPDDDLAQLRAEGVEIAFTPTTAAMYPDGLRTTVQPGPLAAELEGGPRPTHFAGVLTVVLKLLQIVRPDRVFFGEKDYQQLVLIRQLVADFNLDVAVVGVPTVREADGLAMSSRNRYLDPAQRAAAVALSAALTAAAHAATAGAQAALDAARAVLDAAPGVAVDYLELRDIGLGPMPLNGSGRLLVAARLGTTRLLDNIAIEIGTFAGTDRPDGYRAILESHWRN

The assay concerns the target Pantothenate synthetase (Mycobacterium tuberculosis (strain ATCC 25618 / H37Rv)) (UniProt P9WIL5). As to the kind of experiment: Coupled enzyme confirmation of inhibitors against recombinant Mtb PanC (AID 375).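 Note: 0% = full reaction with vehicle and 100% = no enzyme background.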 The settings on record: coupled enzyme assay; at 10 µM, hits give high values.
Take `O=C(c1cccc(F)c1)N1CCc2ccccc21`: the inhibition was 0%.
`Cc1cc(C)n(-c2nc3ccccc3c(=O)n2OCCOc2ccccc2)n1`: the inhibition was 3%.
On to `O=C(NCCN1C(=O)C2C3C=CC(C3)C2C1=O)N1CCOCC1` (stereo not given), for which the inhibition was 0%.
The value for `COC(=O)CCC(=O)Nc1ccc(S(=O)(=O)N2CCCCCC2)cc1` was 0%.
Take `N[C@@H](C(=O)N[C@@H]1C(=O)N2C(C(=O)O)=C(Cl)CS[C@H]12)c1ccccc1`: the inhibition is 2%.
In the case of `OC(CNCC1COc2ccccc2O1)COCc1cccs1` (stereo not given) it was 0%; in that of `O=C(NCC1CCCO1)c1ccccc1-c1nc(-c2ccc(Cl)cc2)no1` (stereo not given), 1%.
The value for `CCOc1ccc(-c2nc(C#N)c(N3CCCCCC3)o2)cc1` was 4%; that for `Cc1cc(C(=O)Nc2nc3c(s2)CCCC3)cs1` was 0%; that for `O=C1CCCN1CCCNc1ncnc2c1[nH]c1ccc(Cl)cc12` was 9%.
In the case of `CCc1nc2sc(C)c(C)c2c(=O)n1CCO`, the inhibition was 7%.
The value for `CCN1CCN(Cc2ccccc2NC(=O)Nc2ccc(C)cc2)CC1` was 3%.
The value for `Cc1cc(C(=O)CSc2nc3ccccc3n2CCC#N)c(C)n1Cc1cccs1` was 0%.
The value for `C=C(C)CSc1nnc(-c2cccc(S(=O)(=O)N(C)C)c2)n1-c1cc(OC)ccc1OC` was 1%; that for `CCC(=O)Oc1ccc(C/C(=N\O)c2ccc(O)cc2O)o1` was 0%.
In the case of `C#CCN1C(=O)C(O)(CC(=O)c2cccc(OC)c2)c2ccccc21` (stereo not given), the inhibition is 0%.
In the case of `O=C(CSc1nc2cc(Cl)ccc2s1)N1CCN(C(=O)c2ccco2)CC1` it was 9%; in that of `O=C(Nc1ccc2c(c1)OCO2)OCc1ccccc1`, 0%.
In the case of `CCC1SC2=NC(C)=C(C(=O)OC)C(c3ccc(C)cc3)N2C1=O` (stereo not given), the inhibition is 7%.
In the case of `CN(C(=O)c1ccc(S(=O)(=O)NC2CCCC2)cc1)C1CCCCC1` it was 5%; in that of `CCCCc1nccn1CCn1ccnc1CCCC`, 0%.
As for `CCNS(=O)(=O)c1ccc(S(=O)(=O)N(Cc2ccccn2)C2CCCCC2)cc1`, the inhibition is 1%.
Take `CCOc1ccc(-c2noc(-c3ccncc3)n2)cc1OCC`: the inhibition was 4%.
On to `c1coc(-c2nnc(NC3=NCCC3)o2)c1`, for which the inhibition was 0%.
Regarding `CC(O)c1nc2ccccc2n1C1CCCCC1` (stereo not given), the inhibition was 0%.
With `CC1=C(C(=O)N2CCOCC2)C(c2ccccc2F)C2=C(CCCC2=O)N1` (stereo not given), the inhibition is 3%.
In the case of `O=C(O)CC1Sc2nc3ccccc3n2C1=O` (stereo not given), the inhibition was 0%.
For the molecule `CCN(CC)c1ccc(NC(=O)c2[nH]c(C)c(C(C)=O)c2C)c(C)c1`, the inhibition was 0%.
In the case of `Cc1c(NC(=O)C2CCCNC2=O)c(=O)n(-c2ccccc2)n1C` (stereo not given) it was 0%; in that of `COC(=O)c1oc2ccc(Br)cc2c1NC(=O)CN1CCN(C)CC1`, 5%.
In the case of `COC(=O)CCC(NC(=O)c1cc(-c2ccc3c(c2)OCCO3)oc1C)C(=O)OC` (stereo not given) it was 0%; in that of `COC(=O)Nc1sccc1C(=O)Nc1sccc1C(=O)OC`, 0%.
For `Cc1cc(C)nc(SCC(=O)Nc2ccc(S(=O)(=O)Nc3nccs3)cc2)n1`, the inhibition is 0%.
For `CC1CCC(C(=O)NC(C(=O)NCCN2CCC(C)CC2)C(C)C)CC1` (stereo not given), the inhibition was 0%.
Take `CCNC(=O)Cn1cnc2c1c(=O)n(C)c(=O)n2C`: the inhibition was 0%.
The value for `Cn1c(SCc2ccccc2)nnc1C1CCCNC1` (stereo not given) was 0%; that for `CCc1cccc(NC(=O)Cn2cc3c(n2)CCCC3)c1` was 0%.
In the case of `CCCCn1c(SCC(=O)OCC)nc2c1c(=O)[nH]c(=O)n2C` it was 2%; in that of `COc1cccc(CN(C(=O)c2cc3ccccc3oc2=O)C2CC2)c1`, 8%.
Regarding `CN(C1CCS(=O)(=O)C1)S(=O)(=O)c1cccc2nsnc12` (stereo not given), the inhibition was 2%.

As usually defined, the inhibition is how much of the control response was suppressed.

The record behind these values is PubChem BioAssay.
